From PubChem
Rows were chosen to be rich in hits. Some 5% of all compounds tested hit in one or more screens of this group.
HCMV inh = blocks human cytomegalovirus replication; HFF cells, HCMV-luciferase reporter, 72 h; active compounds read low; activity change, negative = inhibition, % at 57.5 µM; 410,000 tested, 4.5% active; in the data active = activity change below about -60%; inconclusive = no clear call, values can overlap the other calls; inactive = above about -39%
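Inhibition of viral replication was scored as loss of reporter luminescence in HFFs infected with HCMV-luciferase (MOI 1 PFU/cell) for 72 h; compounds tested at 2 doses, normalized to buffer and Salinomycin controls.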
VACV mCherry inh = vaccinia inhibition (mCherry reporter) | Potency, µM (titrated, usually from 36.5 µM), for inactives: at the top dose activity change, negative = inhibition, actives largely listed as inhibitors | Vaccinia virus mCherry reporter infection, fluorescence | 310,000 tested, 0.63% active | AID 720579; calls by dose curve; tested in A549 cells; note: potency is the fitted concentration of half-maximal effect; nearly all actives have a fitted effect of over 35% in size
Vaccinia Venus = inhibitors of vaccinia virus (Venus reporter); Vaccinia virus Venus reporter expression, fluorescence; Potency, µM (series often up to 36.5 µM), for inactives: top-dose activity change, negative = inhibition, most hits filed as inhibitors; 330,000 tested, 0.46% active; AID 720580; calls by dose curve; tested in A549 cells; note: potency is the fitted concentration of half-maximal effect; nearly all actives have a fitted effect of over 30% in size
LmPK inh = LmPK (Leishmania mexicana) enzyme inhibition. Q27686. purified LmPK, Kinase-Glo ATP luminescence, 1 h. Potency, µM (series often up to 57.5 µM), for the others: at the top dose activity change, negative = inhibition, actives largely listed as inhibitors. 290,000 tested, 0.37% active; note: potency is the fitted concentration of half-maximal effect
Target sequence (Q27686 whole entry, looked up): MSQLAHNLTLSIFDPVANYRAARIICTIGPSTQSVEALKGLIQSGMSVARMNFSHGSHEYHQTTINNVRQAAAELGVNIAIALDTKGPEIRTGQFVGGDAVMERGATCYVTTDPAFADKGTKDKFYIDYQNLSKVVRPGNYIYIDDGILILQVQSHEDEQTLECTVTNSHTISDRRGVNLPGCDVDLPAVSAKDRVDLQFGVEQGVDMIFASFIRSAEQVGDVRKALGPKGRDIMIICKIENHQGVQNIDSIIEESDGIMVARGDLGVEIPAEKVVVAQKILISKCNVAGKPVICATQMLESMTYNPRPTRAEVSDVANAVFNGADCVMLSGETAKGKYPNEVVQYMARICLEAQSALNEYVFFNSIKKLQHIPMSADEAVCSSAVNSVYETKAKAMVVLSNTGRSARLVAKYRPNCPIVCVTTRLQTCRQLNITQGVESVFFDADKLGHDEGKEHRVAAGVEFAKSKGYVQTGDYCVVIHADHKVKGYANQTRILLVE
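Kinase-Glo luminescence read after 1 h RT reaction of 0.1 nM LmPK with 0.5 mM PEP and 0.1 mM ADP. Activity scaled between uninhibited and enzyme-free controls.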
TbPYK inhibitor = blocks Trypanosoma brucei pyruvate kinase | TbPYK enzyme, Kinase-Glo Plus ATP luminescence, 45 min | Q57TT1 | 410,000 tested, 0.12% active | Potency, µM (series often up to 76.8 µM), without a hit: top-dose activity, negative = inhibition, hits mostly inhibitors; note: potency is the fitted concentration of half-maximal effect; nearly all actives have a fitted effect of over 50% in size
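Glycolytic pyruvate kinase of T. brucei was incubated with substrate, test compound and 130 uM ADP for 45 minutes at room temperature. Luminescent Kinase-Glo Plus signal was measured after 10 minutes.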
* hit, by the source's call; ! = a repeat was not active. Unless noted, calls come from the whole dose curve; as a rule, active = well fitted curve in the direction sought with a large enough effect; inconclusive = small, poorly fitted or top-dose-only effect, or another doubt; inactive = no such curve, though single readings can be large; an effect the other way counts as inactive or inconclusive. % is set by controls: 0 for no effect and ±100 for the full control effect.

CC(=O)N1CCC(=NNc2ccc(S(=O)(=O)N3CCOCC3)cc2[N+](=O)[O-])CC1 was read as HCMV inh -27.4, VACV mCherry inh -1.8%, Vaccinia Venus -11.5%, LmPK inh -0.1% and TbPYK inhibitor 2.9%.
Cc1ccc(S(=O)(=O)N2CCOCC2)cc1NC(=O)CSc1nnc2cc(C)c3ccccc3n12 was read as HCMV inh -63.3*, VACV mCherry inh -14.7%, Vaccinia Venus -29.4%, LmPK inh -1.0% and TbPYK inhibitor -6.9%.
CCCCCCCNC(=O)C1(CC2CC(c3ccc(Cl)cc3)=NO2)CCNCC1 (stereo unspecified) was read as HCMV inh -99.7*, VACV mCherry inh inconclusive, Vaccinia Venus inconclusive, LmPK inh 3.5% and TbPYK inhibitor -9.4%.
Screening Cc1ccc(NC(=O)c2c(C)nc3sc(C(=O)Nc4ccc(F)cc4)c(N)c3c2-c2ccccc2Cl)c(C)c1 returned HCMV inh -11.3, VACV mCherry inh 2.2%, Vaccinia Venus -1.5% and TbPYK inhibitor -0.3%.
O=C(C(Cc1ccccc1)N1C(=O)c2ccccc2C1=O)N1c2ccccc2CCc2ccccc21 (stereo unspecified) was read as HCMV inh -66.4*, VACV mCherry inh inactive, Vaccinia Venus inconclusive, LmPK inh 3.7% and TbPYK inhibitor 1.3%.
Screening COc1ccc(NC(=O)Cn2cc(S(=O)(=O)N3CCN(c4ccccc4F)CC3)c3ccccc3c2=O)cc1Cl returned HCMV inh 22.9, VACV mCherry inh inactive, Vaccinia Venus -9.5% and TbPYK inhibitor 7.4%.
CC(=O)c1ccccc1OCCCOc1cccc2cccnc12 was read as HCMV inh -83.3* and TbPYK inhibitor 8.2%.
CCOC(=O)c1cc(-c2ccccc2)nc2nc(N(CC)CC)sc12 was read as HCMV inh -90.5*, VACV mCherry inh -10.5%, Vaccinia Venus -20.2%, LmPK inh 11.2% and TbPYK inhibitor 3.3%.
CC(=O)c1c(C)nc2ccc(C)cc2c1-c1ccccc1 was read as HCMV inh inconclusive, VACV mCherry inh -2.2%, Vaccinia Venus -2.5%, LmPK inh 3.5% and TbPYK inhibitor -1.5%.
For COc1ccc(-n2ncc(Cl)c(Cl)c2=O)cc1 the results were HCMV inh -100.8*, VACV mCherry inh -21.3%, Vaccinia Venus -22.0%, LmPK inh -2.5% and TbPYK inhibitor 5.0%.
Screening CC(C(=O)N1CCOCC1)N1C(=O)C2C3CC(C(Br)C3Br)C2C1=O (stereo unspecified) returned HCMV inh 12.8, VACV mCherry inh -7.3%, Vaccinia Venus -4.7%, LmPK inh -3.8% and TbPYK inhibitor 1.6%.
`Cc1nc(SC(C)C(=O)NC2CCCCC2C)c2c(C)c(C)sc2n1` (stereo unspecified) gave HCMV inh inconclusive, LmPK inh 3.8% and TbPYK inhibitor 8.6%.
`Cc1ccc(-c2csc(N)n2)cc1` gave HCMV inh -32.6, VACV mCherry inh 11.2µM*, Vaccinia Venus inconclusive and TbPYK inhibitor 0.3%.
For CCCn1c(SCC(=O)C(C)(C)C)nc2ccccc21 the results were HCMV inh -67.2*, VACV mCherry inh inactive, Vaccinia Venus -2.7%, LmPK inh 4.5% and TbPYK inhibitor -15.3%.
`NC(=O)c1ccc(NC(=O)C#Cc2ccccc2)cc1` gave HCMV inh -102.8*, VACV mCherry inh 7.08µM*, Vaccinia Venus -28.8%, LmPK inh 2.8% and TbPYK inhibitor -0.7%.
For O=C1C(=O)c2ccc(-c3ccccc3)cc2-c2ccccc21 the results were HCMV inh -99.0*, LmPK inh 9.4% and TbPYK inhibitor 4.1%.
`COc1ccc(OC)c(N2C(N)=C(C#N)C(c3ccc(OC)c(O)c3)C3=C2CC(C)(C)CC3=O)c1` (stereo unspecified) gave VACV mCherry inh -3.2%, Vaccinia Venus -5.8%, LmPK inh 1.0% and TbPYK inhibitor -11.0%.
`Fc1ccc(-n2nnc(-c3cccnc3Cl)n2)cc1` gave HCMV inh 0.3, VACV mCherry inh inactive, Vaccinia Venus -11.8%, LmPK inh -25.6% and TbPYK inhibitor -0.8%.
`Cc1ccn2c(=O)c(C(=O)NC(C)c3ccccc3)c(O)nc2c1` (stereo unspecified) gave HCMV inh -70.2*, VACV mCherry inh -13.9%, Vaccinia Venus -26.3% and TbPYK inhibitor -3.1%.
Screening O=C(O)c1ccc2c(c1)N(Cc1cccc(F)c1)C(=O)CS2 returned HCMV inh -99.5*, VACV mCherry inh inactive, Vaccinia Venus -4.1%, LmPK inh 1.2% and TbPYK inhibitor 0.5%.
Screening Cc1nc(S(=O)(=O)N(C)c2ccccc2)c(C#N)c(C)c1Cl returned HCMV inh -96.7*, VACV mCherry inh -4.7%, Vaccinia Venus -6.8%, LmPK inh 2.0% and TbPYK inhibitor -2.6%.
CCOc1ccc(Nc2cc(C)c3ccccc3n2)cc1 was read as HCMV inh -20.5, LmPK inh 1.3% and TbPYK inhibitor 2.3%.
`Cc1[nH]c2ccccc2c1/C=N/Nc1nncn1N` gave HCMV inh -63.9*, VACV mCherry inh inconclusive, Vaccinia Venus inconclusive, LmPK inh -0.7% and TbPYK inhibitor -4.6%.
O/C=c1\ccc2cccc3nc(C(F)(F)F)nc1c23 was read as HCMV inh -25.9, VACV mCherry inh -8.3%, Vaccinia Venus 9.6%, LmPK inh 9.4% and TbPYK inhibitor 4.7%.
For c1ccc(-c2csc3ncn4nnnc4c23)cc1 the results were HCMV inh -100.3*, VACV mCherry inh -0.5%, Vaccinia Venus -4.1%, LmPK inh 2.3% and TbPYK inhibitor 3.2%.
C=CCN(c1ccccc1)S(=O)(=O)c1cccc(C(=O)Nc2nnc(SCC)s2)c1 was read as HCMV inh -62.2*, VACV mCherry inh -13.0%, Vaccinia Venus -13.7%, LmPK inh 3.1% and TbPYK inhibitor -12.5%.
For CCN(CC)S(=O)(=O)c1ccc(C)c(NC(=O)CNc2cccc(S(=O)(=O)N3CCCC3)c2)c1 the results were HCMV inh inconclusive, VACV mCherry inh -11.8%, Vaccinia Venus -27.2% and TbPYK inhibitor -0.4%.
Screening O=C(Cc1c[nH]c2ccccc12)N1CCN(S(=O)(=O)c2ccc(F)cc2)CC1 returned HCMV inh -0.1, VACV mCherry inh -0.3%, Vaccinia Venus -15.3% and TbPYK inhibitor -12.3%.
CCC1=NN(C(=O)c2ccccc2[N+](=O)[O-])C(O)(c2ccccc2)C1 (stereo unspecified) was read as HCMV inh 23.3, VACV mCherry inh -9.6%, Vaccinia Venus -7.2% and TbPYK inhibitor -3.6%.
Screening CCOc1cccc2cc(-c3csc(NC(=O)CCC(=O)NCCN4CCCCC4C)n3)c(=O)oc12 (stereo unspecified) returned HCMV inh 36.1, VACV mCherry inh 11.2µM*, Vaccinia Venus inconclusive, LmPK inh -11.3% and TbPYK inhibitor -4.5%.
For C=C1[C@@H](O)[C@H](CC(C)C)N(Cc2ccccc2Br)S1(=O)=O the results were HCMV inh -32.0, VACV mCherry inh inconclusive, Vaccinia Venus 10µM* and TbPYK inhibitor 5.2%.
Cc1cc(C)n(-c2nc3c(c(=O)n(C)c(=O)n3C)n2Cc2cccc(Br)c2)n1 was read as HCMV inh -16.7, VACV mCherry inh -16.7%, Vaccinia Venus 4.4% and TbPYK inhibitor 0.7%.
For c1ccc(-c2nc(-c3cnc4ccccc4n3)cs2)cc1 the results were VACV mCherry inh -15.2% and Vaccinia Venus -9.5%.
